Results from PubChem BioAssay (NCATS).
Inconclusive results are not listed. Unmarked numbers belong to inactive results. Activity calls are given as the source filed them. The call rests on the fitted dose curve; in most records, active means well fitted inhibition curve with a large enough effect; inconclusive means small, poorly fitted or top-dose-only effect; inactive means flat fitted curve, though single readings scatter.

biological target: Calcium and integrin-binding protein 1 (Homo sapiens) (UniProt Q99828); test: Primary qHTS for Identification of Calcium Integrin Binding Protein 1 (CIB1) Competitor (AID 1508620); details: CIB1-GST / FITC-alphaIIb peptide fluorescence polarization; series mostly up to 114 µM; activity change, negative = inhibition: at the top concentration;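 further: GST tagged CIB1 binding a fluorescein labelled alphaIIb integrin peptide tracer; top concentration of the series differs between compounds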
How it was run: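 CIB1-GST (1 uM final) and compound incubated 15 min at room temperature before adding FITC-alphaIIb peptide tracer (100 nM final). Competition for binding read by fluorescence polarization (ex 480, em 540) after another 15 min at room temperature.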
On the % scale 0 is the no-effect control and ±100 the full control effect.

Chain of Calcium and integrin-binding protein 1 (Homo sapiens) (Q99828 whole entry, looked up): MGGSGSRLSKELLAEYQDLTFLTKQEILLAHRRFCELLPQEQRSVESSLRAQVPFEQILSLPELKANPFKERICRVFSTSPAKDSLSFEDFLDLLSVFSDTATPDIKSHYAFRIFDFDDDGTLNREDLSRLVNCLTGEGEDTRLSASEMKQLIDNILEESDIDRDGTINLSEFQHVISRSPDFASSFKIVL

In order of rising “activity change, negative = inhibition” value:
1. CS(=O)(=O)c1ccc(C(=O)OCC(=O)N2Cc3ccccc3C2)cc1[N+](=O)[O-]  -29.6%
2. Cn1ncc(Cl)c1C1N=C(Nc2nc3ccccc3o2)NC2=C1C(=O)CCC2 (centres undefined)  -20.8%
3. O=C1COc2cc([S+](=O)([O-])Nc3ccc(Cl)c(Cl)c3)c(Cl)cc2N1  -13.8%
4. O=C(Cc1ccc(Cl)c(Cl)c1)Nc1ccc([S+](=O)([O-])Nc2ccccn2)cc1  -11.4%
5. COC(=O)c1ccc(O)c2ncccc12  -10.9%
6. O=C1CCCC2=C1C(c1[nH]ncc1Cl)NC(=NCc1nccs1)N2 (centres undefined)  -10.7%
7. Cc1ccc(NS(=O)(=O)c2cc3c(cc2N2CCCC2)NC(=O)CC3)cc1C  -9.69%
8. CCOC(=O)C1CCN(C(=O)C(C)(C)NC(=O)Nc2ccc3sccc3c2)CC1  -9.54%
9. CCC(=O)NC(c1cc(Cl)c2cccnc2c1O)C1CC1 (centres undefined)  -9.27%
10. COc1ccc(-c2ccc3nnc(-c4ccccc4OC)n3n2)cc1OC  -9.15%
11. Cc1ccc(-c2ccc(=O)n(CC(=O)N(C)C(C)c3cccs3)n2)cc1 (centres undefined)  -7.22%
12. CC(C)(C)OC(=O)N1CCN(c2ccc(NCc3cncc(-c4ccc(C#N)cc4)c3)cc2)CC1  -5.96%
13. Cc1ccc(-c2nn3c(C)nnc3s2)cc1NCc1ccc(-c2cccc(Cl)c2)o1  -5.42%
14. O=C(c1ccc2c(c1)ncn2-c1ccc(Cl)cc1)N1CCCCC1  -5.06%
15. O=C1CCCC2=C1C(c1[nH]ncc1Cl)NC(=NCc1ncc[nH]1)N2 (centres undefined)  -3.83%
16. CC(=O)Nc1sc2c(c1-c1cc3ccccc3[nH]1)CCNC2  -1.67%
17. O=C(NCc1nnc(-c2cc3ccccc3[nH]2)s1)c1ccccc1  0.109%
18. O=C(O)c1ccc2c(c1)C(=O)N([C@H](Cc1ccc([N+](=O)[O-])cc1)C(=O)O)C2=O  0.168%
19. Cc1cc(C)nc(NC(=S)N2CCN(c3ncnc4sccc34)CC2)c1  0.224%
20. CCc1nn2c(=O)cc(NC3CNC3)nc2s1  0.892%
21. COc1ccc(-c2ccc(CNc3ccc(N4CCN(C(=O)OC(C)(C)C)CC4)cc3)o2)cc1  0.961%
22. COc1cc(NC(=O)C(OC(=O)CNC(=O)c2ccccc2)c2ccccc2)cc(OC)c1 (centres undefined)  1.37%
23. FC(F)(F)c1cccc(CSc2nc3ncc(Br)cc3[nH]2)c1  1.98%
24. CCOC(=O)c1ccoc1-c1ccc2ncnc(N(C)Cc3sccc3C)c2c1  2.54%
25. COc1ccc(C2c3c(ncn(Cc4ccccc4)c3=N)Oc3ccc4ccccc4c32)cc1OC (centres undefined)  2.88%
26. c1nc(NCCCN2CCCCC2)c2cc(-c3ccc4c(c3)OCO4)ccc2n1  3.06%
27. Nc1ccc(S(=O)(=O)N2CCCN(S(=O)(=O)c3ccc4c(c3)OCCO4)CC2)cc1  3.56%
28. FC(F)(F)c1cc(N2CCN(C(=S)Nc3cc(Cl)ccn3)CC2)cc(C(F)(F)F)c1  3.84%
29. O=C(NCCc1nc2ccccc2n1CCOc1ccc(F)cc1)C1CCCCC1  4.4%
30. N=c1c2c(ncn1-c1ccccc1)Oc1ccc3ccccc3c1C2c1ccc2c(c1)OCO2 (centres undefined)  4.97%
31. O=C(Nc1ccc(-c2nc3ccccc3[nH]2)cc1)c1ccc2c(c1)OCCO2  5.01%
32. COc1ccc(NC(=S)N2CCN(c3cccc(C(F)(F)F)c3)CC2)nc1  6.16%
33. N#Cc1nc(Nc2cc(F)cc(F)c2)c2ncn(CCN3CCCC3)c2n1  6.34%
34. O=C(Nc1ccc(F)c(C(F)(F)F)c1)Nc1cccc(-c2ccncc2)n1  6.89%
35. N#Cc1ccccc1CCc1nc2ncc(Br)cc2[nH]1  7.28%
36. N=c1c2c(ccn1CCCCc1ccccc1)Oc1ccc3ccccc3c1C2c1ccccc1 (centres undefined)  7.78%

With `CCC1CCC2(C1)N=C(Nc1nc3ccccc3o1)NC1=C2C(=O)CCC1` (centres undefined) the Potency was “inactive”.
With `Cc1cc(C)n2ncc(C(=O)NC3CCC(C(C)(C)C)CC3)c2n1` (centres undefined) the Potency was “inactive”.

With `COc1cc(O)c(C(CC(=O)N2CCCC(C(=O)c3ccccc3)C2)c2ccc3c(c2)OCO3)c(OC)c1` (centres undefined) the “activity change, negative = inhibition” value was 8.78% [at 228 µM].
